Measured potencies and affinities stand elsewhere. The source made the active and inactive calls.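 Rule for the calls: active = in all runs, an absorbance decrease of 25% or more of the average positive control decrease; inconclusive = runs conflict, with both active and inactive results; inactive = all runs inactive, opposite-direction effects included.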
What follows are compounds tested against Protein disulfide-isomerase A6 (Homo sapiens) (UniProt Q15084) (assay: inhibitors of ERp5-mediated insulin aggregation, dose response, biochemical, turbidity, absorbance 650 nm, cherry-picked samples (AID 720566;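 note: negative values mean less insulin aggregation so ERp5 inhibition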)). Conditions: Recombinant ERp5 insulin aggregation; series mostly up to 35 µM.
Protein disulfide-isomerase A6 (Homo sapiens), sequence (Q15084 whole entry, looked up): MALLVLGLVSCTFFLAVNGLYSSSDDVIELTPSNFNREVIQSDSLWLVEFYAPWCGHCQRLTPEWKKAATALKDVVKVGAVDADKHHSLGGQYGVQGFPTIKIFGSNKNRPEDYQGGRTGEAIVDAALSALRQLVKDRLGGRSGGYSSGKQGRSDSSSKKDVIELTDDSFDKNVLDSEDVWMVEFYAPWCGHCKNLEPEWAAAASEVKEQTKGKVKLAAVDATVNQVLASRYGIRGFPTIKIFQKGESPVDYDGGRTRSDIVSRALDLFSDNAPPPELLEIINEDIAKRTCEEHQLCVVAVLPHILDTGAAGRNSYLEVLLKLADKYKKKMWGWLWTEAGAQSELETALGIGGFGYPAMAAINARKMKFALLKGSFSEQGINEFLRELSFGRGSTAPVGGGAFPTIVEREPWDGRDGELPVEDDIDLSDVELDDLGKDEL

outcome, inactive:
COc1ccc(NC(=O)Nc2ccc3c(c2)C(=O)N([C@H](C)CO)C[C@H](C)[C@@H](CN(C)C(=O)C2CCCCC2)OCCCC[C@H](C)O3)cc1
CCC[C@@H](CN1CCC[C@H]1CN1C(N)=NC[C@H]1CC(C)C)N1C[C@@H]([C@H](C)CC)N(CCCC2CCCC2)C1=N
Cc1ccc(S(=O)(=O)N2CCN(C(=O)CCc3nc4ccccc4c(=O)[nH]3)CC2)c(C)c1
O=C(c1cccc(F)c1)N1CCCCN2[C@H](C1)[C@H](c1ccc(-c3ccccc3)cc1)[C@@H]2CO
COC(=O)C[C@H]1C[C@H]2c3cc(NC(=O)Cc4ccncc4)ccc3O[C@H]2[C@H](CO)O1
C[C@@H]1CN([C@H](C)CO)C(=O)c2cc(NC(=O)Nc3ccc(C(F)(F)F)cc3)ccc2O[C@@H]1CN(C)S(=O)(=O)c1ccc(F)cc1
O=C(C[C@H]1C[C@@H]2c3cc(NC(=O)NC4CCCC4)ccc3O[C@@H]2[C@@H](CO)O1)NCc1ccc(Cl)cc1
CC(C)C(NC(=O)c1ccc(F)cc1)C(=O)N1CCOCC1 (centres undefined)
CN1CCN(C(=O)C[C@@H]2C[C@@H]3c4cc(NC(=O)C5CCOCC5)ccc4O[C@@H]3[C@H](CO)O2)CC1
CCN1[C@@H]2c3ccc(-c4ccccc4)c(=O)n3C[C@@H]2[C@@H](CO)[C@@H]1C(=O)NCC(F)(F)F
C/C=C/c1ccc2c(c1)O[C@H](CN(C)Cc1cncnc1)[C@H](C)CN([C@@H](C)CO)S2(=O)=O
Cc1cc(C(=O)Nc2cccc3c2O[C@@H](CN(C)S(=O)(=O)c2ccc(Cl)cc2)[C@@H](C)CN([C@@H](C)CO)C3=O)n(C)n1
COCC(=O)N(C)C[C@@H]1Oc2cc(C#CC(C)(C)O)ccc2S(=O)(=O)N([C@H](C)CO)C[C@@H]1C
COc1ccc(-c2csc(NC(=O)C3CCN(C(=O)c4ccc(F)cc4)CC3)n2)cc1OC
O=C(CN1C(=O)NC2(CCCC2)C1=O)Nc1cc(C(F)(F)F)ccc1N1CCCCC1
Cc1noc(C)c1NC(=O)N(C)C[C@H]1Oc2ccc(NC(=O)c3ccncc3)cc2C(=O)N([C@H](C)CO)C[C@@H]1C
O=C(Nc1ccncc1)C1CCN(S(=O)(=O)c2cccc(C(F)(F)F)c2)CC1
C[C@H](CO)N1C[C@H](C)[C@H](CN(C)S(=O)(=O)c2cn(C)cn2)Oc2ncc(C#Cc3ccccc3)cc2C1=O
COc1ccc2c3c(n(C)c2c1)[C@H](CO)N(S(C)(=O)=O)CC31CCN(CC2CCCC2)CC1
COCC(=O)N(C)C[C@H]1Oc2cc(C#CC(C)(C)O)ccc2S(=O)(=O)N([C@H](C)CO)C[C@H]1C
CCC(=O)Nc1ccc2c(c1)C(=O)N(C)[C@@H]1CC[C@@H](CC(=O)NCC3CC3)O[C@@H]1CO2
CC(C)CC#Cc1ccc2c(c1)O[C@@H](CN(C)C(=O)c1ccccn1)[C@@H](C)CN([C@@H](C)CO)S2(=O)=O
C[C@H](CO)N1C[C@H](C)[C@H](CN(C)Cc2ccc(C(F)(F)F)cc2)Oc2ccc(NC(=O)Nc3cccc4ccccc34)cc2CC1=O
CN(C)C(=O)C[C@@H]1C[C@@H]2c3cc(NS(C)(=O)=O)ccc3O[C@@H]2[C@H](CO)O1
COc1ccc(S(=O)(=O)N(C)C[C@@H]2Oc3ccc(NC(=O)c4ccncc4)cc3C(=O)N([C@H](C)CO)C[C@@H]2C)cc1
CC(C)NC(=O)N(C)C[C@@H]1Oc2ncc(-c3cc4ccccc4o3)cc2C(=O)N([C@H](C)CO)C[C@@H]1C
CCCNC(=O)[C@H]1[C@H](CO)[C@H]2Cn3c(ccc(/C=C/c4ccccc4)c3=O)[C@@H]1N2C(C)=O
C[C@H](CO)N1C[C@H](C)[C@H](CN(C)Cc2cncnc2)Oc2ncc(-c3cccc(C#N)c3)cc2C1=O
COc1ccccc1CN(C)c1ccc(S(=O)(=O)N2CCN(C)CC2)cn1
C[C@@H]1CN([C@H](C)CO)C(=O)Cc2cc(NC(=O)Nc3cccc4ccccc34)ccc2O[C@@H]1CN(C)C(=O)Nc1cccc2ccccc12
O=C(CCN1C(=O)/C(=C\c2ccccc2)SC1=S)NCCCN1CCOCC1
C[C@H]1CN([C@@H](C)CO)C(=O)CCCn2cc(nn2)CO[C@@H]1CN(C)Cc1cccc(C(F)(F)F)c1
COc1ccc2c3c([nH]c2c1)[C@@H](CO)N(C(=O)c1ccc(F)cc1)CC31CCN(C(=O)Nc2cccc(F)c2)CC1
C/C=C/c1ccc2c(c1)O[C@@H](CN(C)S(C)(=O)=O)[C@H](C)CN([C@H](C)CO)S2(=O)=O

Source: PubChem BioAssay AID720566 (Broad Institute, 2013)
